# Test results taken from ChEMBL document CHEMBL3988442, “University of Dundee, Small-Polar-MMV Screening Library” (2021).
# For some of these results: Entries with a potency or affinity are not part of this list.
# Assays:
# Parameters in all cases: scale not given: direction of the effect not stated beside the values
# [1] = target: Protein translocase subunit SecA (Escherichia coli (strain K12)) (UniProt P10408); experiment: Assay to Identify E. coli SecA ATPase Inhibitors; format: functional; conditions: 30 µM
# [2] = target: T1, Ubiquitin-activating enzyme e1, putative (Leishmania donovani (strain BPK282A1)) (UniProt E9BSI1); experiment: Leishmania donovani Ubiquitin Activating Enzyme (LdE1); format: functional; conditions: 30 µM
# T1 sequence (whole entry): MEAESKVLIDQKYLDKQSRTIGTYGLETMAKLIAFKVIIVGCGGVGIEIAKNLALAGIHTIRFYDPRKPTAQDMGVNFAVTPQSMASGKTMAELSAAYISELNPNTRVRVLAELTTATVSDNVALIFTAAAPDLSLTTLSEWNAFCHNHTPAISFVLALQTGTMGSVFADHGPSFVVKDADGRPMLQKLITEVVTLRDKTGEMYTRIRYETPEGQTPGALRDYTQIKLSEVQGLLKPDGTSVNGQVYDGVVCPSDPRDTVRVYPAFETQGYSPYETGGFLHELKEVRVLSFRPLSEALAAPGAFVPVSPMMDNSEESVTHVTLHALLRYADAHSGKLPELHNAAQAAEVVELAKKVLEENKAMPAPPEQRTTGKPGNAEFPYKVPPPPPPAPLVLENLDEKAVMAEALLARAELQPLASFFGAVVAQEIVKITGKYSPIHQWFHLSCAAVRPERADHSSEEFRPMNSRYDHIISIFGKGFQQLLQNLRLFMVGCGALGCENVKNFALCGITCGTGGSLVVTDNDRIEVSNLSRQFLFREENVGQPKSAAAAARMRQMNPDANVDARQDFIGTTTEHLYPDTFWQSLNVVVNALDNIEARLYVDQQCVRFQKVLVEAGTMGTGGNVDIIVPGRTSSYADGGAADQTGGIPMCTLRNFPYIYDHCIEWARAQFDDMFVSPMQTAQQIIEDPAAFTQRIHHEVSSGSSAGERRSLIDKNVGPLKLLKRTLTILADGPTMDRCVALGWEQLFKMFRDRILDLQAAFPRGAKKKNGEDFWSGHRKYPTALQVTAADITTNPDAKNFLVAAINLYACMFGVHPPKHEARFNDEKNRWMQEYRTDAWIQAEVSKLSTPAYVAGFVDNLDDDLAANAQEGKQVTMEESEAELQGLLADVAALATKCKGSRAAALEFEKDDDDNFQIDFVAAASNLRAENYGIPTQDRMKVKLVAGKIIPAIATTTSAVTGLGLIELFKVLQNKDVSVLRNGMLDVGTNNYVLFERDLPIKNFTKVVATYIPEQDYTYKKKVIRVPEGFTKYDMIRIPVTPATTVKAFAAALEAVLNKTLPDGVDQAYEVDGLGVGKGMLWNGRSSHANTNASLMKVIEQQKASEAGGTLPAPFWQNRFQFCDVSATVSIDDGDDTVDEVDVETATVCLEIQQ
# [3] = target: AMP-activated protein kinase, AMPK (Homo sapiens) (UniProt P54646+O43741+P54619+Q9UGJ0+Q9Y478+Q13131+Q9UGI9); experiment: AMP-dependent Kinase enzyme assay. An in vitro enzyme assay that detects ADP turnover that is directly proportional to AMPK activity. This uses naive AMPK that is activated during the assay with MK-8722; format: functional; conditions: 30 µM
# [4] = target: Sialic acid-binding Ig-like lectin 9 (Homo sapiens) (UniProt Q9Y336); experiment: Hs-Siglec9 ALPHAscreen SOP 20170721; conditions: 10 µM
# Trypanosoma cruzi = experiment: Trypanosoma cruzi phosphomannomutase and mannose-1-phosphate guanylyltransferase assay; format: functional; conditions: 10 µM
# [5] = target: T2, Arginase-2, mitochondrial (Homo sapiens) (UniProt P78540); experiment: in vitro enzyme assay to detect the production of urea directly proportional to the activity of Arginase II; format: functional; conditions: 33.3 µM; further: in the data most compounds retested in dose-response had high values
# T2 sequence (whole entry): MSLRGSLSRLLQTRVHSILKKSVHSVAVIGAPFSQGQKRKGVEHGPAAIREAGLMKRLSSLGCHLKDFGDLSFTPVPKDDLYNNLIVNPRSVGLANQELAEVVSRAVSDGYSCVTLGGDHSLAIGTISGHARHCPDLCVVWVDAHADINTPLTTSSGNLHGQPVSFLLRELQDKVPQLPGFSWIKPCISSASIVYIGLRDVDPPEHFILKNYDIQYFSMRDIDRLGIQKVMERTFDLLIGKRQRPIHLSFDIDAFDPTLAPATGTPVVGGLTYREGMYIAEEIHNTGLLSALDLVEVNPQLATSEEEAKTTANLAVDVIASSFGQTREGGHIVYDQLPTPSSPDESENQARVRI
# [6] = target: T3, Proteasome subunit beta (Trypanosoma cruzi) (UniProt O96673); experiment: Trypanosoma cruzi proteasome chymotrypsin-like activity (TcProtChymo) assay.; further: in the data most compounds retested in dose-response had high values; format: functional; conditions: 9.37 µM
# T3 sequence (whole entry): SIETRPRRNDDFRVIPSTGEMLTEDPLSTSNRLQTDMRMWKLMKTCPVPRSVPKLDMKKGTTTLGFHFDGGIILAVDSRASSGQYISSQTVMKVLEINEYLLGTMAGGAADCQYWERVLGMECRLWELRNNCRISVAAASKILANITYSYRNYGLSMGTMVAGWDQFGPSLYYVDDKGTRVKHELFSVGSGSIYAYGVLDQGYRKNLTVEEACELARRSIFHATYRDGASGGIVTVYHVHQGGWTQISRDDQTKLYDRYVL
# Homo sapiens = organism: Homo sapiens; experiment: To identify inhibition of the IFN signalling (Jak-Stat) pathway via expression of an eGFP reporter gene under the control of an IFN-stimulated response element (ISRE) containing MxA promoter.; format: functional; conditions: 30 µM
# [7] = target: T4, Tyrosyl-tRNA synthetase, putative (Trypanosoma cruzi (strain CL Brener)) (UniProt Q4DSP6); experiment: Trypanosoma cruzi tyrosyl tRNA synthetase (TcYRS) _High Tyrosine SOP; format: functional; conditions: 30 µM; further: in the data most compounds retested in dose-response had high values
# T4 sequence (whole entry): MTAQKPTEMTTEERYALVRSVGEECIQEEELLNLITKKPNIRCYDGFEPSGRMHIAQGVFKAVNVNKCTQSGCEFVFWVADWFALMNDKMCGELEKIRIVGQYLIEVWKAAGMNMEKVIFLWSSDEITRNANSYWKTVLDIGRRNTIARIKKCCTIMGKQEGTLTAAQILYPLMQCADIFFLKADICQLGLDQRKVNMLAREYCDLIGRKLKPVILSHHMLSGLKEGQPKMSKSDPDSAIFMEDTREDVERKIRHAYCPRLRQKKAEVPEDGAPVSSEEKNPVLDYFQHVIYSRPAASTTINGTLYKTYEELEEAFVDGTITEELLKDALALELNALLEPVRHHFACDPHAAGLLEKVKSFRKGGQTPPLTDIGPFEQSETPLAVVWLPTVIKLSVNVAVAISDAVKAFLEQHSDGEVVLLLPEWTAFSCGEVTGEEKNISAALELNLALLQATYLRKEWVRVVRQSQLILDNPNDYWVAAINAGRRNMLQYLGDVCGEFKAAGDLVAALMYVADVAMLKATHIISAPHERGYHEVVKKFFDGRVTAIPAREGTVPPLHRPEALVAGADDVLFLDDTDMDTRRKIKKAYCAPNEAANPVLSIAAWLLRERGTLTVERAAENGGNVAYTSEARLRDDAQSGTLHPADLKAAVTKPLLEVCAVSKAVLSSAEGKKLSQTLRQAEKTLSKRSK
# [8] = target: T4, Tyrosyl-tRNA synthetase, putative (Trypanosoma cruzi (strain CL Brener)); experiment: Trypanosoma cruzi tyrosyl tRNA synthetase (TcYRS) SOP; format: functional; conditions: 30 µM
# [9] = target: Chromo domain-containing protein 1 (Saccharomyces cerevisiae (strain ATCC 204508 / S288c) (Baker's yeast)) (UniProt P32657); experiment: ScCHD-1 Enzyme Inhibition Assay; format: functional; conditions: 30 µM; further: in the data most compounds retested in dose-response had high values
# Chromo domain-containing protein 1 (Saccharomyces cerevisiae (strain ATCC 204508 / S288c) (Baker's yeast)), sequence (P32657 whole entry, the tested form may be a part): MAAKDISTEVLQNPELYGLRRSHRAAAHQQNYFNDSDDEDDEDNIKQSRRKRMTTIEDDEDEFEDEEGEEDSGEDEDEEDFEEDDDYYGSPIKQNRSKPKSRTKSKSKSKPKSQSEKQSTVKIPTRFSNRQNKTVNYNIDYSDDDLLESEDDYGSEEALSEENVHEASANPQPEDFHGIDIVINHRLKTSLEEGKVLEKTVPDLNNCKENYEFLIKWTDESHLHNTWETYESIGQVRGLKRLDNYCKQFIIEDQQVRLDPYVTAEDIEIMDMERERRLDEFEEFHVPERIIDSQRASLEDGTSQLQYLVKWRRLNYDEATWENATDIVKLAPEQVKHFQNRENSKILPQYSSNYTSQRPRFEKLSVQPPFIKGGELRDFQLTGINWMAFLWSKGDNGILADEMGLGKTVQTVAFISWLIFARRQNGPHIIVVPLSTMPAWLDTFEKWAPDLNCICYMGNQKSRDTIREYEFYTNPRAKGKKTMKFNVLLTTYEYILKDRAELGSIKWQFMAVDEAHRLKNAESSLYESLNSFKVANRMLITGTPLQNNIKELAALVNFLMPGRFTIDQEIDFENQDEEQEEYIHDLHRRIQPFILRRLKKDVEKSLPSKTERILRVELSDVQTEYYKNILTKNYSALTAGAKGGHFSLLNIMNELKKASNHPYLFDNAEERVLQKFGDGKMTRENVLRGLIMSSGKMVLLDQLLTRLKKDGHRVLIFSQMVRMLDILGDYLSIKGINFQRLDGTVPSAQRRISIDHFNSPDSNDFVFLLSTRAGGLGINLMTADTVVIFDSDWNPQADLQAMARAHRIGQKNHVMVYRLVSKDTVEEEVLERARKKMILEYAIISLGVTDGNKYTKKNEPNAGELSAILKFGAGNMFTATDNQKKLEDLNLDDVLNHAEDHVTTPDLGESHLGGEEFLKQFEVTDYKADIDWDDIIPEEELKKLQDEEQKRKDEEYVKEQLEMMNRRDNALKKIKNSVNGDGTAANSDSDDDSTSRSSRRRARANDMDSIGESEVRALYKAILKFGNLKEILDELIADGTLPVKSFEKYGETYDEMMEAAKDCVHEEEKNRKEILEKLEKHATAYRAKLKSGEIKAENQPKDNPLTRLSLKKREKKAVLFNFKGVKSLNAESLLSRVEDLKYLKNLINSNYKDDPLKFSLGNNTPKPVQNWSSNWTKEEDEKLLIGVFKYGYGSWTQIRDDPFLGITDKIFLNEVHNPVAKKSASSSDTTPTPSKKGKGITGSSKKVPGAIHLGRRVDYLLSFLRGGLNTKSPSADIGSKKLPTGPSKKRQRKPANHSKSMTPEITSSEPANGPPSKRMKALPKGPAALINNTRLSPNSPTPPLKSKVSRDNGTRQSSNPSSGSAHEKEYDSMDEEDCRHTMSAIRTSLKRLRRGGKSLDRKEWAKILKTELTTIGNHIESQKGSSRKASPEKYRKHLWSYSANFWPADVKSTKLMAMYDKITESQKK
# Protein translocase subunit SecA (Escherichia coli (strain K12)), sequence (P10408 whole entry): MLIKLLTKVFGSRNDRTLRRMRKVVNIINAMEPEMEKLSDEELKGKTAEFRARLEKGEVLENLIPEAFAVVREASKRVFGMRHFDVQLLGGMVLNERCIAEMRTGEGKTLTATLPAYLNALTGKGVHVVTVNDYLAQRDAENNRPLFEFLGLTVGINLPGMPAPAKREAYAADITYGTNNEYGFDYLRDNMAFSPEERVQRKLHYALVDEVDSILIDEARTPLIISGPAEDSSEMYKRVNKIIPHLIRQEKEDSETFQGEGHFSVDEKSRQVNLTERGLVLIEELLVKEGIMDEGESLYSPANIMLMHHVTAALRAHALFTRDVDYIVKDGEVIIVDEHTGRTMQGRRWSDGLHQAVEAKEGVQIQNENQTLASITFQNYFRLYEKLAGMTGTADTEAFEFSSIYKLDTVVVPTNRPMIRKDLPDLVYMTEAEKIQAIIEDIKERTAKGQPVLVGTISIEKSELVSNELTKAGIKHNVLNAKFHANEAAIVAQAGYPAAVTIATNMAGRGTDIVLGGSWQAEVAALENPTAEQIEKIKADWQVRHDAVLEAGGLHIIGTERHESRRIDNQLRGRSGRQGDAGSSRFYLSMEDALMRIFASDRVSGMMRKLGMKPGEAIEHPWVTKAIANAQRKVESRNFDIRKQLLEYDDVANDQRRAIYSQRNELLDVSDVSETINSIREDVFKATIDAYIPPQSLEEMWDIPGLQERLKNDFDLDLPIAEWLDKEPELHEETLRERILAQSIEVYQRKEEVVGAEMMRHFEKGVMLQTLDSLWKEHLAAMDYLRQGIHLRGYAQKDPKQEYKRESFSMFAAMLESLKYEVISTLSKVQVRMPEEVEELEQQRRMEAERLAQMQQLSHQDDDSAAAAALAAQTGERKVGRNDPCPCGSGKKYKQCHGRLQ
# Sialic acid-binding Ig-like lectin 9 (Homo sapiens), sequence (Q9Y336 whole entry): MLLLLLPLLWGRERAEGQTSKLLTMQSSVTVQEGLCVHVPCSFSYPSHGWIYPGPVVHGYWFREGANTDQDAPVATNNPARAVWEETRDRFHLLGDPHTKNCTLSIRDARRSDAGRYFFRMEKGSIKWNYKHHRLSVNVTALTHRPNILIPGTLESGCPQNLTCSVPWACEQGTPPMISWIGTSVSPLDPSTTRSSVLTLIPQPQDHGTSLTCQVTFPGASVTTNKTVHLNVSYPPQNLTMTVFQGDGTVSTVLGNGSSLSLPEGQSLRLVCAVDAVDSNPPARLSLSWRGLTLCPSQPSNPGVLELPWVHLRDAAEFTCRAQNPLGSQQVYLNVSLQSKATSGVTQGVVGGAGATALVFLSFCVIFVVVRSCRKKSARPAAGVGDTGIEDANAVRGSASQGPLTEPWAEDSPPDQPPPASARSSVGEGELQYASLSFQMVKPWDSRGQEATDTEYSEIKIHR
SMILES,Percent Effect [1] [%],Percent Effect [2] [%],Percent Effect [3] [%],Percent Effect [4] [%],Percent Effect (Trypanosoma cruzi) [%],Percent Effect [5] [%],Percent Effect [6] [%],Percent Effect (Homo sapiens) [%],Percent Effect [7] [%],Percent Effect [8] [%],Percent Effect [9] [%]
COc1ccc(C2=CCN(C(=O)C3CCN(C)C(=O)C3)CC2)cc1 (stereo not given),-3.77,15.8,2.43,-4.29,9.06,1.8,7.19,6.58,7.39,16.1,-5.39
Cc1nn(C)c(C)c1C1CCCN1Cc1nc(C2CC2)no1 (stereo not given),-2.91,16.2,0.977,-3.54,6.22,-0.924,15.6,16.5,5.94,18.3,-7.69
O=C(NCCN1CCNCC1)c1nc2ccccc2c(=O)[nH]1,3.26,9.33,2.04,-5.44,-7.47,-10.7,12,-0.251,4.23,12.8,-7.33
Cc1nc(N)cc(C2CN(C(=O)c3ccn(C)n3)CCO2)n1 (stereo not given),-6.21,17.6,0.477,3.12,0.198,-3.94,10.4,8.03,3.23,16.9,-24.2
CCn1cc(NC(=O)C2CCN(CCOC(C)C)CC2)cn1,-6.99,7.89,-2.47,-0.756,-6.07,-3.6,3.98,6.54,2.46,3.7,0.215
Cc1cc(C)c(CNC(=O)NCC(O)COc2ccccc2)c(=O)[nH]1 (stereo not given),-9.63,7.89,4.9,1.32,-0.84,-0.719,-1.1,12,1.48,-1.24,-2.07
CC(C)Oc1cccc(C(=O)C2CCCN(C(=O)c3ncn[nH]3)C2)c1 (stereo not given),-0.804,-2.7,-3.49,0.785,7.92,-1.91,21.6,3.35,6.88,12.2,-3.93
COCCc1noc(CN(C)C(=O)c2cccc(N3CCCC3=O)c2)n1,-2.59,-2.53,0.707,3.91,-1.23,-0.38,-0.246,-3.22,-0.493,-3.8,-1.74
CCN(C(=O)COC)C(c1cccnc1)c1cc(C)cc(C)c1 (stereo not given),0.0465,2.74,4.88,27.6,-11.3,1.6,12.9,22.9,-2.08,-8.64,-2.33
CC(C)OCCCNC(=O)CS(=O)(=O)Cc1ccc(Cl)c(Cl)c1,-6.75,5.2,9.19,-7.16,-5.8,-1.78,9.63,33.8,3.88,12.2,-5.85
Cc1ccc(NC(=O)N2CCC(NC(=O)c3ccc(C)o3)CC2)cc1,-4.11,15.6,3.14,4.46,2.45,0.632,6.39,8.38,8.57,23.5,-10.9
Cc1cc(C)n(C2CCCN(C(=O)c3cc(C4CC4)on3)C2)n1 (stereo not given),-4.93,5.2,-0.0913,-0.636,4.41,-1.05,13.8,-1.26,1.91,9.41,-18.6
Cc1nccc([C@H]2C[C@@H]3CCN(S(=O)(=O)N(C)C)C[C@H]3O2)n1,-2.42,8.11,-3.13,27.4,5.18,17.6,3.35,-26.1,4.3,16.1,-6.72
CN1CCCN(C(=O)c2ccc3c(c2)nc(N2CCOCC2)n3C)CC1,-0.416,4.17,-3.77,-0.695,-3.6,-0.883,18.2,21.6,2.1,2.56,-1.63
CC(C)c1nnc2n1CCN(C(=O)c1ccc(OCC(N)=O)cc1)C2,-8.09,18.2,-2.69,-4.74,4.41,-1.9,9.62,4.02,6.67,11.8,-16.8
Cc1nc(CN2C(=O)CC[C@@H]3[C@H]2CCN3C(=O)NC2CC2)cs1,1.26,16.2,-5.26,-11.1,-3.23,0.955,10.2,16.1,1.08,12.8,-6.62
COc1ccc(C)cc1CN(C)Cc1nc2c(cnn2C)c(=O)[nH]1,-1.35,18.4,1.85,2.21,2.52,-4.32,7.02,7.09,9.36,23.5,-5.71
N#Cc1ccnc(N2CCN(C(=O)Cc3ccc4c(c3)CCO4)CC2)c1,-5.74,21.1,-3.75,4.19,5.83,0,13.4,1.61,2.45,19.5,-11.9
O=C(c1n[nH]c2c1CCN(Cc1nccs1)C2)N1CCCC1,-4.94,5.41,-4.39,22.5,4.4,0.744,8.33,-0.319,5.38,6.17,-10.3
OC(CN1CCN(Cc2ccc(F)cc2)CC1)C1CC1 (stereo not given),-4.82,8.22,-8.34,-6.79,0.392,1.82,4.61,2.15,6.45,20,-4.22
